Among the data in PubChem BioAssay (NCI) are growth values, retold here.

This is part of a sample that, as a whole, favours compounds with a hit. Of some 83,000 tested, about 20% had one in any assay.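 Interpretation: 100, growth as untreated; towards 0, rising growth inhibition; 0, no net growth; 0 to -100, cell death. Compounds scoring below 10 were considered active.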 Values without a mark were called inactive. The source made the active and inactive calls.

This experiment concerns HL-60(TB) leukemia. The experiment can be described thus: NCI-60 one-dose screen, 48 h (100 = growth as untreated, 0 = no growth, -100 = all killed). The conditions noted are these: 10 µM unless noted.
Take `COc1ccc(NC2=C(Br)C(=O)C(C)=C(C)C2=O)cc1OC`: the growth is -34.6% (active). For `C#CCN(C)CCCOc1ccc(NC(=O)CCCCCCCCC(=O)NO)cc1Cl` the value was 28.6%. Under `NC(N)=NS(=O)(=O)c1ccc(N=Nc2c(N)nn(-c3ccc([N+](=O)[O-])cc3[N+](=O)[O-])c2N)cc1` stands 97.3%; under `COc1ccc(CCN2C(=O)CSC2=S)cc1OC`, 62.4%; under `CNC(=O)c1cc(N2CCc3cc(NC(=O)Nc4ccc(N5CCOCC5)c(C(F)(F)F)c4)ccc32)ccn1`, 13%. With `O=C(NCCCNc1cc(-c2cn(-c3ccccc3)nc2-c2cccc(O)c2)ccn1)Nc1cccc(C(F)(F)F)c1`, the growth was 24.7%. For `c1cn2c(ccc3nc(-c4cn[nH]c4)c4c(c32)CCCC4)n1` the value was 73.8%; for `COc1cc(OC)c(/C=C/S(=O)(=O)Cc2ccc(OC)c(NCC(=O)NO)c2)c(OC)c1`, -13.5% (active). For `COc1ccc(C2CC(c3ccc(Nc4nc(NCCO)nc(N5CCOCC5)n4)cc3)=Nc3c(N)nc(N)nc3N2)cc1` (stereo not drawn) the value was 90.9%. For `COc1cccc(COc2ccc(/C=C3/C(=O)Nc4cc(Cl)ccc43)cc2)c1` the value was 105%. As for `Cc1csc(/N=C(N)/N=C(\N)c2cccc(Br)c2)n1`, the growth was 91.3%. In the case of `O=C(Nc1cccc(C(F)(F)F)c1)N1CCN(c2cc(-c3cn(-c4ccccc4)nc3-c3cccc(O)c3)ccn2)CC1`, the growth is 20.9%.

Take `CCOC(=O)c1c(NC(=O)c2ccc(C(F)(F)F)cc2)sc2c3c(ccc12)OCN(C)C3`: the growth is -27.6% (active).
